Screens: PubChem BioAssay, National Center for Advancing Translational Sciences (NCATS)
LmPK inh = blocks Leishmania mexicana pyruvate kinase activity; Q27686; purified LmPK, Kinase-Glo ATP luminescence, 1 h; 290,000 tested, 0.37% active; AID 1721; Potency, µM (highest dose often 57.5 µM), most hits filed as inhibitors
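Screened at intermediate enzyme activity to detect both inhibitors and activators: LmPK at 0.1 nM, with a 0.5 nM enzyme column as activation reference. PEP 0.5 mM, ADP 0.1 mM; ATP detected by luminescence after 1 h.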
RE007 growth inh = less growth of the S. pombe RE007 Vpr strain; S. pombe RE007 Vpr strain, BacTiter-Glo ATP luminescence, 24 h; Potency, µM (top dose mostly 92.2 µM), most hits filed as inhibitors; 360,000 tested, 0.21% active; active = well fitted falling curve with a large enough effect; inconclusive = small, poorly fitted or top-dose-only effect; inactive = no such curve, though single readings can be large or run the other way; also: nearly all actives have a fitted effect of over 50% in size
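Fission yeast RE007 carrying one integrated HIV-1 vpr copy, seeded at OD 0.01 in PMG+AL medium with 23 nL pinned compound. Grown 24 h at 30 degrees; viability read by BacTiter-Glo luminescence after 5 min.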
TbPYK inhibitor = T. brucei pyruvate kinase inhibition; 410,000 tested, 0.12% active; TbPYK enzyme, Kinase-Glo Plus ATP luminescence, 45 min; Potency, µM (titrated, usually from 76.8 µM), usual class: inhibitors; Q57TT1; also: nearly all actives have a fitted effect of over 50% in size
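T. brucei PYK with substrate was exposed to pin-transferred compounds across a concentration series, then started with 130 uM ADP (final). After 45 min at room temperature, Kinase-Glo Plus luminescence was read, normalized and curve-fitted.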
Giardia FBPA inh-1 = Giardia lamblia aldolase inhibition; A8B2U2; purified Giardia FBPA; Potency, µM (highest dose often 59.6 µM), most hits filed as inhibitors; 290,000 tested, 0.71% active; AID 2451; also: nearly all actives have a fitted effect of over 55% in size
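40 nM FBPA preincubated 10 min at RT with compound (up to 57.5 uM final), then substrate plus GAPDH/TPI/NAD/arsenate coupling and diaphorase/resazurin added. Fluorescence read after 20 min at RT, 525/598 nm.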
Giardia growth = Giardia lamblia growth inhibition | shares compounds with Giardia FBPA inh-1 | Giardia lamblia trophozoite growth inhibition | Potency, µM (series often up to 57.5 µM), most hits filed as inhibitors | 1,500 tested, 5% active;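 also: trophozoites exposed to compound for 48 h at 37 °C; nearly all actives have a fitted effect of over 70% in size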
Mammalian tox = toxic to mammalian cells in Giardia aldolase counter-screen; shares compounds with Giardia FBPA inh-1; mammalian cell viability counter-screen, qHTS; Potency, µM (top dose mostly 57.5 µM), hits mostly inhibitors; 1,500 tested, 4% active; AID 2786;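 also: Chinese hamster ovary cells used as mammalian cytotoxicity surrogate; viability measured as cellular ATP by luminescence; compound exposure lasted 48 h before reading; nearly all actives have a fitted effect of over 60% in size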
Giardia FBPA inh-2 = confirmation of Giardia fructose-bisphosphate aldolase inhibitors | shares compounds with Giardia FBPA inh-1 | purified Giardia aldolase enzyme activity, qHTS | Potency, µM (series often up to 57.5 µM), most hits filed as inhibitors | 1,500 tested, 5% active; also: nearly all actives have a fitted effect of over 45% in size
Rabbit FBPA inh = rabbit FBP aldolase inhibition by Giardia aldolase hits. Potency, µM (series often up to 57.5 µM), actives largely listed as inhibitors. Rabbit muscle FBPA enzyme inhibition, selectivity counter-screen. shares compounds with Giardia FBPA inh-1. 1,500 tested, 4% active. AID 2794; also: nearly all actives have a fitted effect of over 60% in size
Target sequence (P00883 whole entry, looked up): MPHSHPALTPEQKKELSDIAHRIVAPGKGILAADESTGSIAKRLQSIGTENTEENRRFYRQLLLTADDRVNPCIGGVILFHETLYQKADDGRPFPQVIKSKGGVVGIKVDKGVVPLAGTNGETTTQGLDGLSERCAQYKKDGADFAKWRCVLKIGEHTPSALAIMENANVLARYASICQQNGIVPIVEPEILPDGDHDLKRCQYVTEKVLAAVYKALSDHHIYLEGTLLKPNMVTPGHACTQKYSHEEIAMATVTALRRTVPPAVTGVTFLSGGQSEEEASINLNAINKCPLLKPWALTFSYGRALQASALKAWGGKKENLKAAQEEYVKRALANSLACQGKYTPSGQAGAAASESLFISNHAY
GAPDH counter = GAPDH inhibition flagged for Giardia aldolase hits; shares compounds with Giardia FBPA inh-1; Potency, µM (top dose mostly 57.5 µM), most hits filed as inhibitors; GAPDH coupling enzyme counterscreen, biochemical, qHTS; 1,500 tested, 6% active; also: nearly all actives have a fitted effect of over 55% in size
Of the large screens only hits and unclear results are named; the others gave an inactive call (follow-up assays come after a bar, where shown); [ ] = another dose, or the depositor's remark. This is a sample that favours compounds with a hit; in the whole collection about 0.95% have one here. Unless noted, calls follow the shape of the dose curve; as a rule, active = well fitted curve in the direction sought with a large enough effect; inconclusive = small, poorly fitted or top-dose-only effect, or another doubt; inactive = no such curve, though single readings can be large; an effect the other way counts as inactive or inconclusive.

Cc1ccc(C)c(N2C(=O)CC(Cc3ccc(Cl)cc3)C2=O)c1 (stereo unspecified)	none
CCOC(=O)Cc1csc(NC(=S)NC(=O)c2cc(OC)c(OC)c(OC)c2)n1	Giardia FBPA inh-1 20µM | Giardia growth inactive | Mammalian tox inactive | Giardia FBPA inh-2 inactive | Rabbit FBPA inh inactive | GAPDH counter inactive
COc1ccccc1N1CCN(CC(=O)Nc2nc(C)c(C(=O)N(C)C)s2)CC1	Giardia FBPA inh-1 11µM | Giardia growth inactive | Mammalian tox inactive | Giardia FBPA inh-2 inactive | Rabbit FBPA inh inactive | GAPDH counter inactive
Cc1c(C#N)c(O)n(CCO)c(=O)c1N=Nc1ccc2c(c1)COC2=O	Giardia FBPA inh-1 20µM | Giardia growth inconclusive | Mammalian tox inactive | Giardia FBPA inh-2 inconclusive | Rabbit FBPA inh inactive | GAPDH counter inactive
COc1ccc(Nc2oc(/C=C/c3cc(OC)c(OC)c(OC)c3)nc2C#N)cc1	none (no result: LmPK inh, RE007 growth inh, Giardia FBPA inh-1)
C=CCc1cc(OC)ccc1OCCCCn1cncn1	Giardia FBPA inh-1 32µM | Giardia growth inconclusive | Mammalian tox inactive | Giardia FBPA inh-2 inactive | Rabbit FBPA inh inactive | GAPDH counter inactive
COc1ccc(N2C(=O)CC(NNc3ncc(Cl)cc3Cl)C2=O)cc1 (stereo unspecified)	Giardia FBPA inh-1 16µM | Giardia growth inactive[10.4 µM] | Mammalian tox inactive | Giardia FBPA inh-2 inactive | Rabbit FBPA inh inactive | GAPDH counter inactive
COc1cc(NC(=O)CNC(c2ccccc2)c2ccccc2)cc(OC)c1OC	none
Nc1nc(=S)c2ncn(C3CCCC3)c2[nH]1	Giardia FBPA inh-1 7.1µM | Giardia growth inactive | Mammalian tox inactive | Giardia FBPA inh-2 inactive | Rabbit FBPA inh inactive | GAPDH counter inactive
COc1cc(NC(=O)CSc2nc3ncnc(N)c3[nH]2)c(C(=O)O)cc1OC	Giardia FBPA inh-1 11µM | Giardia growth inactive | Mammalian tox inactive | Giardia FBPA inh-2 inactive | Rabbit FBPA inh inactive | GAPDH counter inactive
Cc1ccccc1N1C(=O)CC(N(O)c2ccccc2)C1=O (stereo unspecified)	Giardia FBPA inh-1 inconclusive
c1ccc2[nH]c(SN3CCOCC3)nc2c1	Giardia FBPA inh-1 3.5µM (no result: RE007 growth inh, TbPYK inhibitor) | Giardia growth inconclusive | Mammalian tox inactive | Giardia FBPA inh-2 inactive | Rabbit FBPA inh inactive | GAPDH counter inconclusive
O=C(O)c1cc(O)c2c(c1)[C@@H]([C@H]1c3cc(C(=O)O)cc(O)c3C(=O)c3c(O[C@@H]4O[C@H](CO)[C@@H](O)[C@H](O)[C@H]4O)cccc31)c1cccc(O[C@@H]3O[C@H](CO)[C@@H](O)[C@H](O)[C@H]3O)c1C2=O	none (no result: LmPK inh, Giardia FBPA inh-1)
S=C(Nc1ccccn1)c1ccccn1	LmPK inh inconclusive, TbPYK inhibitor inconclusive, Giardia FBPA inh-1 3.2µM | Giardia growth inactive | Mammalian tox 13µM | Giardia FBPA inh-2 inconclusive | Rabbit FBPA inh inactive | GAPDH counter inconclusive
CCc1cccc(C)c1NC(=S)N(CCCN1CCOCC1)Cc1cccnc1	Giardia FBPA inh-1 16µM | Giardia growth inactive | Mammalian tox inactive | Giardia FBPA inh-2 inactive | Rabbit FBPA inh inactive | GAPDH counter inactive
Cc1cccc(NC(=O)CSCc2cc(=O)n3ccsc3n2)c1C	none (no result: Giardia FBPA inh-1)
COc1ccc(CCCc2n[nH]c(=S)o2)cc1	TbPYK inhibitor inconclusive
CNc1ccc(Br)cc(C(=O)/C=C/c2cccc(OC)c2OC)c1=O	Giardia FBPA inh-1 inconclusive (no result: TbPYK inhibitor)
Cc1nc(N2CCCC2)ncc1C(=O)NCc1ccc(Cl)cc1	none (no result: LmPK inh, RE007 growth inh, Giardia FBPA inh-1)
COc1ccc(OC)c(CCNC(=O)Cn2sc3nc(C)cc(C)c3c2=O)c1	none (no result: RE007 growth inh, TbPYK inhibitor)
Nc1c(/C=C2/C=CC(=O)C(O)=C2)c(=O)nc2sc(CC(=O)N3CCCC3)nn12	Giardia FBPA inh-1 7.9µM | Giardia growth inactive | Mammalian tox inactive | Giardia FBPA inh-2 inactive | Rabbit FBPA inh inconclusive | GAPDH counter inactive
